Shown is part of a subset that was picked to be rich in the strongest signals.
Columns and labels:
Test in all cases: glycan array binding signal (z-score within array); higher = stronger binding
Details in all cases: glycan notation: IUPAC condensed, linker removed
[1] = target: GlcNAc(b1-3)Gal(b1-4)GlcNAc(b1-6)[GlcNAc(b1-3)]Gal(b1-4)GlcNAc
Outline: (§1)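 From the Consortium for Functional Glycomics database, 3228 arrays were curated, keeping only those whose protein sequence was available. Binding is given as a within-array Z-score averaged across arrays sharing a protein sequence and across linkers. Negative Z-scores can be read as non-binding.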

[2] = target: GlcNAc(b1-3)[GlcNAc(b1-4)][GlcNAc(b1-6)]GlcNAc
Outline: as §1

[3] = target: GlcNAc6S(b1-3)Gal(b1-4)GlcNAc
Outline: as §1

[4] = target: Man(a1-2)Man(a1-3)[Man(a1-2)Man(a1-6)]Man(a1-6)[Man(a1-2)Man(a1-2)Man(a1-3)]Man
Outline: as §1

[5] = target: Neu5Ac(a2-3)Gal(b1-3)GlcNAc(b1-6)GalNAc
Outline: as §1

[6] = target: Neu5Ac(a2-3)Gal(b1-3)[Fuc(a1-4)]GlcNAc(b1-3)Gal(b1-3)[Fuc(a1-4)]GlcNAc
Outline: as §1

[7] = target: Neu5Ac(a2-3)Gal(b1-3)[GlcNAc(b1-6)]GalNAc
Outline: as §1

[8] = target: Neu5Ac(a2-3)Gal(b1-4)GlcNAc(b1-2)Man
Outline: as §1

[9] = target: Neu5Ac(a2-3)Gal(b1-4)[Fuc(a1-3)]GlcNAc(b1-3)Gal
Outline: as §1

[10] = target: Neu5Ac(a2-3)[GalNAc(b1-4)]Gal(b1-4)GlcNAc(b1-3)GalNAc
Outline: as §1

[11] = target: Neu5Ac(a2-6)Gal(b1-4)GlcNAc(b1-2)Man
Outline: as §1

[12] = target: Neu5Ac(a2-6)Gal(b1-4)GlcNAc(b1-2)Man(a1-3)[Neu5Ac(a2-6)Gal(b1-4)GlcNAc(b1-2)Man(a1-6)]Man(b1-4)GlcNAc(b1-4)GlcNAc
Outline: as §1

[13] = target: Neu5Ac(a2-6)Gal(b1-4)GlcNAc(b1-2)Man(a1-6)[GlcNAc(b1-2)Man(a1-3)]Man(b1-4)GlcNAc(b1-4)GlcNAc
Outline: as §1

[14] = target: Neu5Ac(a2-6)Gal(b1-4)GlcNAc(b1-3)Gal(b1-4)GlcNAc(b1-3)Gal(b1-4)GlcNAc(b1-2)Man(a1-3)[Neu5Ac(a2-6)Gal(b1-4)GlcNAc(b1-3)Gal(b1-4)GlcNAc(b1-3)Gal(b1-4)GlcNAc(b1-2)Man(a1-6)]GalNAc
Outline: as §1

[15] = target: Neu5Ac(a2-6)Gal(b1-4)GlcNAc(b1-3)Gal(b1-4)GlcNAc(b1-3)[Neu5Ac(a2-6)Gal(b1-4)GlcNAc(b1-3)Gal(b1-4)GlcNAc(b1-6)]GalNAc
Outline: as §1

[16] = target: Neu5Ac(a2-6)Gal(b1-4)GlcNAc(b1-6)GalNAc
Outline: as §1

Neu5Ac(a2-8)Neu5Ac = target: Neu5Ac(a2-8)Neu5Ac
Outline: as §1

[17] = target: Neu5Ac(a2-8)Neu5Ac(a2-8)Neu5Ac(a2-3)[GalNAc(b1-4)]Gal(b1-4)Glc
Outline: as §1

[18] = target: Neu5Gc(a2-3)Gal(b1-3)GlcNAc
Outline: as §1

[19] = target: Neu5Gc(a2-8)Neu5Gc(a2-3)Gal(b1-4)GlcNAc
Outline: as §1

B1: CcfD (Bacteroides fragilis), Q5L9G4 (protein)
chain: MKKQNSIYTLLIALLCFVSSCDYLGVSDQLAGGLQNTEQVFDNVSYTKRWYANVFAGIPDYSGINSVNVGAFKNPWTGMCDELVVGYGNSSKYNNSDRNAANMGFHRYGDCYKYIRQANIFLQKAHPIMTTGTQGDQLLEDELTQMKANVRFMRAFYHYLLFEQYGPIILVKDKIYNATEDQDVPRNTVDEVIEYIDSELTAVASELTQEPIFEDKDYRAWPTKGVALAVRAKLWLYAASPLLNGGYREALSVTNPDGTRLFPDYDAGKWEKALAACKDFIDYAEAGRYELYKEYKDDNGAVIDPDKSVYNLFQKYTHEIIWATANNDWGGMNGDAFDRRIAPRCEKNGLGSTGVTQELVDAFYMKDGFPVSATAYLPQSTLYQEEGYGTYKDQNDNFSKKYTNVTVSNRYLNREPRFYNTVFFNGRQWPVSCNQVLFYNGGNSGVQEGQATLTGYMLFKRFNRSVSLTNPGVASQFRPSIIFRLADFYLMYAEAANEVNPNDARVLKYLNLVRERAGLPDIETLNPAIRGNQELQRAAIQRERQIELATEGQRYFDVRRWMIADKNGEGRQNGYVHGMNVRGESNDKEDFNRIVEASQIVFNRKMYLYPMPDSEMRKTKNLVQNPGW
- glycan array binding signal (z-score) [1]: 0.069
- glycan array binding signal (z-score) [2]: 2.83
- glycan array binding signal (z-score) [3]: -0.516
- glycan array binding signal (z-score) [4]: 2.93
- glycan array binding signal (z-score) [5]: -0.64
- glycan array binding signal (z-score) [6]: -0.68
- glycan array binding signal (z-score) [7]: 0.22
- glycan array binding signal (z-score) [8]: -0.338
- glycan array binding signal (z-score) [9]: 0.036
- glycan array binding signal (z-score) [10]: 0.036
- glycan array binding signal (z-score) [11]: -0.522
- glycan array binding signal (z-score) [12]: 0.561
- glycan array binding signal (z-score) [13]: 4.06
- glycan array binding signal (z-score) [14]: 2.39
- glycan array binding signal (z-score) [15]: 2.75
- glycan array binding signal (z-score) [16]: -1.06
- glycan array binding signal (z-score) (Neu5Ac(a2-8)Neu5Ac): -0.378
- glycan array binding signal (z-score) [17]: -0.936
- glycan array binding signal (z-score) [18]: -0.456
- glycan array binding signal (z-score) [19]: -1.19

Source: the supplement of paper PMC8728848
